Activity calls are given as the source filed them.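 The calls were made as follows, unless noted: active = normalized viability below 100% at a tested concentration; inactive = the rest.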
experiment: ovarian cancer cell viability with rucaparib, profiling panel, oncology-focused library, rucaparib conditional (AID 1508598); settings: patient-derived ovarian cancer cells, CellTiter-Glo viability, 144 h; at 5 µM; OCI-P5x cells; without rucaparib; stronger effect = lower value

Row | Compound | viability
1 | O=c1[nH]c(=O)n([C@@H]2C[C@H](O)[C@@H](CO)O2)cc1F | 49.4% (active)
2 | COc1cccc2c1C(=O)c1c(O)c3c(c(O)c1C2=O)C[C@@](O)(C(C)=O)C[C@H]3O[C@H]1C[C@H](N)[C@H](O)[C@H](C)O1 | 3.15% (active)
3 | C[C@]12CC[C@H]3c4ccc(O)cc4CC[C@H]3[C@@H]1CC[C@H]2O | 110% (inactive)
4 | CC1=C(/C=C/C(C)=C\C=C\C(C)=C/C(=O)O)C(C)(C)CCC1 | 82.8% (active)
5 | CC(C)CC(CC(=O)NO)C(=O)N[C@@H](Cc1ccc2ccccc2c1)C(=O)N[C@@H](C)C(=O)NCCN (some centres undefined) | 88.3% (active)
6 | COc1cccc2c1C(=O)c1c(O)c3c(c(O)c1C2=O)C[C@@](O)(C(=O)CO)C[C@H]3O[C@H]1C[C@H](N)[C@@H](O)[C@H](C)O1 | 5.43% (active)
7 | COc1ccc(C2=N[C@H](c3ccc(Cl)cc3)[C@@H](c3ccc(Cl)cc3)N2C(=O)N2CCNC(=O)C2)c(OC(C)C)c1 | 98.2% (active)
8 | CO[C@H]1C[C@H]2CC[C@@H](C)[C@@](O)(O2)C(=O)C(=O)N2CCCC[C@H]2C(=O)O[C@H]([C@H](C)C[C@@H]2CC[C@H](OC(=O)C(C)(CO)CO)[C@H](OC)C2)CC(=O)[C@H](C)/C=C(\C)[C@@H](O)[C@@H](OC)C(=O)[C@H](C)C[C@H](C)/C=C/C=C/C=C/1C | 54.1% (active)
9 | O=C(O)c1cc(I)ccc1NC(=O)[C@H](Cc1ccccc1)NCc1ccccc1 | 81.4% (active)
10 | Nc1ncn([C@@H]2O[C@H](CO)[C@@H](O)[C@@H]2O)c(=O)n1 | 99.1% (active)
11 | CO[C@H]1C[C@@H]2CC[C@@H](C)[C@@](O)(O2)C(=O)C(=O)N2CCCC[C@H]2C(=O)O[C@H]([C@H](C)C[C@@H]2CC[C@@H](O)[C@H](OC)C2)CC(=O)[C@H](C)/C=C(\C)[C@@H](O)[C@H](OC)C(=O)[C@H](C)C[C@H](C)/C=C/C=C/C=C/1C | 61% (active)
12 | CC(=O)OCC(=O)[C@]1(O)[C@H](C)C[C@H]2[C@@H]3CCC4=CC(=O)C=C[C@]4(C)[C@]3(F)[C@H](O)C[C@@]21C | 84.6% (active)
13 | CC[C@]1(O)C[C@@H]2CN(CCc3c([nH]c4ccccc34)[C@@](C(=O)OC)(c3cc4c(cc3OC)N(C=O)[C@H]3[C@@](O)(C(=O)OC)[C@H](OC(C)=O)[C@]5(CC)C=CCN6CC[C@@]43[C@@H]65)C2)C1 | 11.8% (active)
14 | C[C@@]12CC[C@H]3c4ccc(O)cc4C[C@@H](CCCCCCCCCS(=O)CCCC(F)(F)C(F)(F)F)[C@H]3[C@@H]1CC[C@@H]2O (some centres undefined) | 122% (inactive)
15 | CC(=O)O[C@@]1(C(C)=O)CC[C@H]2[C@@H]3C[C@H](C)C4=CC(=O)CC[C@]4(C)[C@@H]3CC[C@@]21C | 105% (inactive)
16 | CC(=O)O[C@]12CO[C@@H]1C[C@H](O)[C@]1(C)C(=O)[C@H](O)C3=C(C)[C@H](OC(=O)[C@H](O)[C@@H](NC(=O)OC(C)(C)C)c4ccccc4)C[C@](O)([C@H](OC(=O)c4ccccc4)C21)C3(C)C (some centres undefined) | 16.1% (active)
17 | CCC1=CC2CN(C1)Cc1c([nH]c3ccccc13)[C@@](C(=O)OC)(c1cc3c(cc1OC)N(C)[C@H]1[C@@](O)(C(=O)OC)[C@H](OC(C)=O)[C@]4(CC)C=CCN5CC[C@@]31[C@H]54)C2 (some centres undefined) | 8.33% (active)
18 | CC(=O)O[C@H]1C(=O)[C@@]2(C)C([C@H](OC(=O)c3ccccc3)[C@]3(O)C[C@H](OC(=O)[C@H](O)[C@@H](NC(=O)c4ccccc4)c4ccccc4)C(C)=C1C3(C)C)[C@]1(OC(C)=O)CO[C@@H]1C[C@H]2O (some centres undefined) | 17% (active)

experiment: viability rescue of complex I mutant cybrids, primary screen, cell-based, galactose medium, ATP luminescence (AID 1645843;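 active = z-score of at least 1.8 in each of two replicates, scored against plate mean and spread of sample wells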;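 also: positive z means more ATP and so rescue of galactose-driven cybrid death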); settings: complex I mutant cybrid cells, 72 h, stronger effect = higher value

Row | Compound | z-score
19 | CCc1nc(CNc2cc(C(=O)N[C@H](C)c3ccc(OC)cc3)cc(S(=O)(=O)N(C)C)c2)c(C)[nH]1 | 0.08 (inactive)
20 | CC(C)Cn1nc(C(=O)NCc2cccnc2)c2c1CCN(C(=O)c1scc3c1OCCO3)C2 | -1.46 (inactive)
21 | CN(C)c1ncc(CN2CCc3c(cc(Cc4ccccc4)c(=O)n3Cc3ccc(F)cc3)C2)s1 | -0.525 (inactive)
22 | COc1ccccc1C(=O)N1CCN2C(=O)[C@@H]3CSCN3C(=O)[C@H]2C1 | -0.395 (inactive)
23 | CCN1CCN(C(=O)c2cc(-c3cc(C)cs3)cc(S(=O)(=O)N3CCOCC3)c2)CC1 | 2.05 (inactive)
24 | CC(C)NS(=O)(=O)c1cc(NC2CCCCC2)cc(C(=O)NC2Cc3ccccc3C2)c1 | -0.045 (inactive)

Source: PubChem BioAssay
